Screening data deposited in PubChem BioAssay by National Center for Advancing Translational Sciences (NCATS).
An excerpt weighted towards active compounds, which were near 10% of everything screened.
PNC assembly inh: blocks assembly of the perinucleolar compartment; PC3M PTB-GFP, PNC prevalence imaging, 16 h; active compounds read low; activity change (PNC), negative = inhibition, % at 10 µM; 3.1% of 140,000 active; AID 2417;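 active means readout at or below -70, meaning at least 70% loss of cells showing the perinucleolar compartment, a nuclear body marking cancer cells; inconclusive means readout between -30 and a set limit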;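 further: plate controls were DMSO wells for no effect and camptothecin positive control wells for full effect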
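PC3M cells stably expressing PTB-GFP, 750–1000 cells/well, treated 16 h at 37 °C with compound (23 nl of library stock), in duplicate. After paraformaldehyde fixation and Hoechst stain, imaged at 20x; PNC prevalence scored by image analysis.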
HPGD block: HPGD (human) dehydrogenase inhibition | P15428 | 4.3% of 150,000 active | Potency, µM, for the others: at the highest dose activity change, negative = inhibition, most hits filed as inhibitors | purified HPGD, NADH fluorescence kinetic, PGE2 substrate; further: potency means the concentration at half of the fitted maximal effect
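NADH formation kinetics: reaction with 30 uM PGE2 and 1 mM NAD+ (final), 20 nM enzyme, Tris-HCl pH 8 with Tween 20, after 15 min compound preincubation at room temperature. Fluorescence change, last versus first of five reads.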
LMNA splice mod: changes lamin A minigene splicing in HeLa cells | 0.01% of 200,000 active | Potency, µM (doses to about 46.1 µM), without a hit: top-dose ratio change, negative = inhibition, usual class: inhibitors | HeLa LMNA splicing GFP/RFP minigene ratio, 48 h; active means well fitted inhibition curve with a large enough effect in the signal ratio, with a control signal flat, not every such curve was filed as active; inconclusive means small, poorly fitted or top-dose-only effect, or effect the other way, or a change in a side signal; the % refers to the signal ratio; further: potency means the concentration at half of the fitted maximal effect
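S3 HeLa cells stably expressing lamin A-EGFP splicing minigene plus DsRed2, 600 cells/well, 48 h compound exposure at 37C. Laser-scanning cytometry; analysed as GFP (500-530 nm)/RFP (575-640 nm) total intensity ratio; 0.5% DMSO vehicle.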
KinaseGlo FLuc: blocks Kinase-Glo luciferase, a counter-screen artifact; Q27757; Kinase-Glo luciferase, ATP luminescence, 8 min; Potency, µM (series often up to 38.3 µM), for inactives: top-dose activity change, negative = inhibition, most hits filed as inhibitors; 0.28% of 200,000 active; AID 1379; active means well fitted inhibition curve with a large enough effect; inconclusive means small, poorly fitted or top-dose-only effect; further: potency means the concentration at half of the fitted maximal effect; nearly all actives have a fitted effect of over 60% in size
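Kinase-Glo luciferase light output from ATP and luciferin was measured with 10 uM ATP, within the enzyme's linear range. Buffer: 50 mM imidazole pH 7.2, 50 mM KCl, 7 mM MgCl2, 0.01% Tween 20, 0.05% BSA; luminescence read after 8 min at ambient temperature.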
ALDH1A1 inh: inhibitors of human aldehyde dehydrogenase 1A1; AID 1030; P00352; Potency, µM (titrated, usually from 75.3 µM), without a hit: at the top dose activity, negative = inhibition, most hits filed as inhibitors; 7.3% of 220,000 active; Purified ALDH1A1, NADH fluorescence, propionaldehyde substrate;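 further: potency means the concentration at half of the fitted maximal effect; plate controls were no enzyme wells and a reference inhibitor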
Target sequence (P00352 whole entry, looked up): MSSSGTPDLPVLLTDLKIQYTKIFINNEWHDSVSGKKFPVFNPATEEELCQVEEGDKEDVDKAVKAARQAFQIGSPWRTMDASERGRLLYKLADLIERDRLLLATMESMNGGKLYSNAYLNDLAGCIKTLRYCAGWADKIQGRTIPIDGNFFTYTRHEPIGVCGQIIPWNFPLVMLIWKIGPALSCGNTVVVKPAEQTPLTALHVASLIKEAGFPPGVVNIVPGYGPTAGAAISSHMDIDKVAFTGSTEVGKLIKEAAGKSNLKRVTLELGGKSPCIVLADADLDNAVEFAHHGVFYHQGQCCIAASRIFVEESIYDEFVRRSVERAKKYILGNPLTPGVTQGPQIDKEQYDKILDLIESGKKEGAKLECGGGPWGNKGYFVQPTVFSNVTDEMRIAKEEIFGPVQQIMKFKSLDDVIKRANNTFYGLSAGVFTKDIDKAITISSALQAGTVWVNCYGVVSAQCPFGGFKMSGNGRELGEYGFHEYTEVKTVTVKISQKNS
Numbers without * were called inactive; u = inconclusive; x = not tested or not shown; [ ] = another dose, or the depositor's remark. Unless noted, the call rests on the fitted dose curve; in most records, active means well fitted inhibition curve with a large enough effect (not every such curve was filed as active); inconclusive means small, poorly fitted or top-dose-only effect, or another doubt; inactive means no such curve, though single readings can be large or run the other way. Unless noted, on the % scale 0 is the no-effect control and ±100 the full control effect.

SMILES | PNC assembly inh | HPGD block | LMNA splice mod | KinaseGlo FLuc | ALDH1A1 inh
O=C(Oc1ccc(C(=S)N2CCCCC2)cc1)c1ccccc1F | x | x | x | -1% | 8.9µM*
COc1ccc(NC(=O)/C=C/c2ccco2)cn1 | x | x | u | -9% | 7.1µM*
COc1ccc(CSC(=N)N)cc1[N+](=O)[O-] | u | -1% | u | -2% | 28µM*
COc1ccc(/C=C2/SC(=O)NC2=O)cc1 | x | x | 23%[46 µM] | 1% | -6%
C/C(N)=C(/C#N)C(=O)CSc1nc(C2CCCCC2)n(-c2ccccc2)n1 | 6 | -14% | 21% | -1% | 32µM*
N#C/C(=C\c1cn(-c2ccccc2)nc1-c1cc2ccccc2o1)c1nc2ccccc2[nH]1 | -11 | -18% | 1% | 1% | u
CSCCC(NC(=O)c1ccc(C)o1)C(=O)O (stereo not given) | 9 | -11% | 11% | -2% | 16µM*
CC1CCc2sc(C(=O)NN=C3CCC(c4ccccc4)CC3)cc2C1 (stereo not given) | 44 | -16% | 6% | -1% | 1.3µM*
CCOC(=O)c1ccccc1NC(=O)CSc1nnnn1C1CCCCC1 | -21 | x | u | x | 3.5µM*
CCOC(=O)Cn1c2[n+](c3ccccc31)CC(O)CS2 (stereo not given) | 26 | 3% | 14% | 2% | 5%
CCOCCCNC(=O)C(c1ccccc1)N1Cc2ccccc2C1=O (stereo not given) | x | x | -25%[46 µM] | x | x
COc1cnn(-c2cc(Oc3ccc(C)cc3)ncn2)c(=O)c1Cl | 1 | -6% | 0% | -7% | 13µM*
O=C(CSc1ccc(F)cc1)Nc1ccc(Br)cc1 | x | x | 8%[46 µM] | -2% | 20µM*
CCOC(=O)CCCCNCc1ccccc1 | -100* | -9% | -7% | -2% | 14%
O=C(NCc1ccccc1F)C(=O)NCC(c1ccco1)S(=O)(=O)c1ccccc1 (stereo not given) | x | x | 12%[46 µM] | x | x
COc1cccc(-c2cc(C(=O)N3CCc4ccccc4C3)no2)c1 | u | 20µM* | -14% | 4% | u
Cc1nc(N2CCC(C)CC2)c2c(C)c(C(=O)Nc3ccc(C)c(F)c3)sc2n1 | x | x | x | 2% | 18%
CCN(CC)CCCNC(=O)c1c(C)oc2ncnc(N3CCOCC3)c12 | x | x | 16%[46 µM] | x | x
O=C(O)/C(=C\c1ccc(Cl)c([N+](=O)[O-])c1)c1ccc(S(=O)(=O)N2CCCCC2)s1 | x | x | -10%[46 µM] | 5% | 0.5µM*
CCCN(CCC)CCc1cccc2c1CC(=O)N2 | x | -10% | u | -3% | 10%
COc1ccc(S(=O)(=O)n2nc(C)c(S(=O)(=O)N3CCCCCC3)c2C)cc1C | x | x | 12%[46 µM] | x | x
COc1cccc(C2NC(C(=O)O)CCC2C)c1 (stereo not given) | x | x | x | x | 10%[13.5 µM]
Nc1nc(SCC(=O)N2CCCc3ccccc32)[nH]c(=O)c1-c1ccccc1 | -17 | -16% | -7% | -2% | 22µM*
Cc1ccccc1N=Cc1c(O)n(-c2nccs2)c(=O)c2ccccc12 | 20 | -9% | -6% | 0% | -11%
C[C@@]12C=Cc3occc3C1CC[C@@]13C[C@@H](CCC12)[C@@](O)(CO)C3 (stereo not given in full) | x | -5% | x | 4%[39.9 µM] | 1.4µM*
SMILES | PNC assembly inh | HPGD block | LMNA splice mod | KinaseGlo FLuc | ALDH1A1 inh
CCOC(=O)/C=C/C(=O)Nc1cccc([N+](=O)[O-])c1 | 4 | 1.6µM* | u | -4% | -1%
N/C(Cc1cccc2ccccc12)=N\OC(=O)c1cccs1 | -29 | -10% | 8% | -1% | 5%
CCc1ccc(NC(=O)c2cc(S(=O)(=O)N3CCCCCC3)ccc2F)cc1 | x | x | 8%[46 µM] | x | x
CN1C(=O)C(Cl)(Cl)C(=O)c2ccccc21 | 28 | 22µM* | u | -4% | 0.4µM*
COc1cc(/C=C2\SC(=N)N(c3ccc(F)cc3)C2=O)ccc1O | x | x | u | 0% | 0%
Cc1nc2oc(C(=O)c3ccc(Br)cc3)c(N)c2c2c1COC(C)(C)C2 | u | x | 0% | x | u
O=C(c1cccc(F)c1)N1CCC2(CCN(Cc3cc(C(F)(F)F)cc(C(F)(F)F)c3)CC2)CC1 | x | -9% | x | 0% | -4%
CCS(=O)(=O)N1CC(=O)N(c2cc(C)cc(C)c2)C(C)(C(=O)NC2CCCCC2)C1 (stereo not given) | x | x | -9%[46 µM] | x | x
